Measured values published in PubChem BioAssay AID1159580 (chemical genetic matrix, 2015).
Where “and” joins values, the source holds several entries; their conditions need not be identical. Equal entries are not always repeated. Hit rate of the full screen: of about 5,500 compounds, about 2,000 (36%) were called active. Another 18% or so got no clear call; they are omitted. Cut-off read from the data, not from the text of the source: active = normalized growth mostly below about 0.91 (no sharp cut-off); inconclusive = no clear call, values can overlap the other calls; inactive = mostly above about 0.92. Some of the results follow.

Test: chemical genetic growth profiling, strain panel (AID 1159580);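 note: tested at 20 µM; growth read once vehicle control cultures reached saturation at 30 °C; 1 = growth at the plate median or of vehicle wells; lower values mean less growth of the strain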
Details: S. cerevisiae deletion strains, growth OD

Measured: normalized growth

CC(=O)O[C@H]1CC[C@]2(C)C3CC[C@@]4(C)C(CC5O[C@@]6(CCC(C)CO6)[C@@H](C)C54)C3CC[C@@H]2C1 (stereo not given in full)
inactive: locus YAL021C, strain ccr4, hits give low values 1.02 | locus YAL026C, strain drs2, hits give low values 1.02 | locus YAL030W, strain snc1, hits give low values 1.01 | locus YBL061C, strain skt5, hits give low values 1.01 | locus YBR009C, strain hhf1, hits give low values 1.03 | locus YBR021W, strain FUR4, hits give low values 0.996 | locus YBR023C, strain chs3, hits give low values 1.01 | locus YBR171W, strain sec66, hits give low values 1.03 | locus YBR229C, strain ROT2, hits give low values 0.99 | locus YBR231C, strain swc5, hits give low values 1 | locus YBR279W, strain paf1, hits give low values 1.01 | locus YCL011C, strain gbp2, hits give low values 1 | locus YCL016C, strain dcc1, hits give low values 1.01 | locus YCL029C, strain bik1, hits give low values 0.993 | locus YCL069W, strain vba3, hits give low values 1.02 | locus YCR088W, strain abp1, hits give low values 1.02 | locus YDL005C, strain med2, hits give low values 1.03 | locus YDL035C, strain GPR1, hits give low values 1.03 | locus YDL040C, strain nat1, hits give low values 1 | locus YDL074C, strain BRE1, hits give low values 1.02 | locus YDL101C, strain DUN1, hits give low values 0.986 | locus YDL185W, strain tfp1, hits give low values 0.986 | locus YDL192W, strain arf1, hits give low values 0.997 | locus YDR001C, strain nth1, hits give low values 1.01 | locus YDR069C, strain doa4, hits give low values 1.01 | locus YDR101C, strain arx1, hits give low values 0.992 | locus YDR137W, strain rgp1, hits give low values 1.04 | locus YDR159W, strain sac3, hits give low values 1.01 | locus YDR162C, strain NBP2, hits give low values 1.02 | locus YDR195W, strain ref2 1.03 | locus YDR297W, strain sur2, hits give low values 1 | locus YDR318W, strain mcm21, hits give low values 0.997 | locus YDR334W, strain swr1, hits give low values 1.03 | locus YDR335W, strain msn5, hits give low values 1.02 | locus YDR388W, hits give low values 0.991 | locus YDR392W, strain spt3, hits give low values 1.03 | locus YDR502C, strain sam2, hits give low values 0.977 | locus YEL003W, strain gim4, hits give low values 1.03 | locus YEL037C, strain rad23, hits give low values 1.02 | locus YEL061C, strain CIN8 (second series), hits give low values 1.05 | locus YEL061C, strain CIN8, hits give low values 1 | locus YER015W, strain faa2, hits give low values 1.01 | locus YER016W, strain bim1, hits give low values 1 | locus YER110C, hits give low values 0.991 | locus YER111C, strain swi4, hits give low values 1.02 | locus YER155C, strain BEM2 (second series), hits give low values 1.04 | locus YER155C, strain BEM2, hits give low values 0.975 | locus YER167W, strain BCK2, hits give low values 0.998 | locus YFR010W, strain ubp6, hits give low values 1.01 | locus YGL078C, strain dbp3, hits give low values 0.98 | locus YGL167C, strain pmr1, hits give low values 1 | locus YGL173C, strain kem1, hits give low values 1.01 | locus YGL227W, strain vid30, hits give low values 1.02 | locus YGL240W, strain doc1, hits give low values 1.02 | locus YGL248W, strain PDE1, hits give low values 0.985 | locus YGL253W, strain hxk2, hits give low values 1.01 | locus YGR135W, strain pre9, hits give low values 0.97 | locus YGR229C, strain SMI1, hits give low values 1.08 | locus YGR252W, strain gcn5, hits give low values 0.949 | locus YHR013C, strain ard1, hits give low values 1.01 | locus YHR027C, strain rpn1, hits give low values 1.02 | locus YHR030C, strain SLT2, hits give low values 0.989 and 0.998 | locus YHR079C, strain IRE1 (second series), hits give low values 0.989 | locus YHR079C, strain IRE1, hits give low values 1.01 | locus YHR094C, strain hxt1, hits give low values 0.996 | locus YHR129C, strain ARP1, hits give low values 0.996 | locus YHR142W, strain chs7, hits give low values 1.03 | locus YHR200W, strain rpn10, hits give low values 0.989 | locus YIL066C, strain RNR3, hits give low values 1.01 | locus YIL073C, strain SPO22, hits give low values 1.06 | locus YIL125W, strain kgd1, hits give low values 1 | locus YIR030C, strain dcg1, hits give low values 0.992 | locus YJL092W, strain hpr5, hits give low values 1.03 | locus YJL095W, strain BCK1 (second series), hits give low values 1 | locus YJL095W, strain BCK1, hits give low values 0.987 and 1.01 | locus YJL115W, strain asf1, hits give low values 1.01 | locus YJL129C, strain trk1, hits give low values 1.03 | locus YJL134W, strain LCB3, hits give low values 0.987 | locus YJL154C, strain vps35, hits give low values 1.01 | locus YJL164C, strain tpk1, hits give low values 1.01 | locus YJL166W, strain qcr8, hits give low values 1.01 | locus YJL168C, strain set2, hits give low values 0.993 | locus YJL187C, strain SWE1 (second series), hits give low values 0.975 | locus YJL187C, strain SWE1, hits give low values 1.01 | locus YJR043C, strain POL32, hits give low values 1.01
